Screens as filed in PubChem.
Sampled rows, rich in hits. Any-hit rate of the full collection: about 3.4%.
PAFAH2 FP inh = PAFAH2 (human) inhibition | Q99487 | recombinant PAFAH2, FP-rhodamine activity probe, fluorescence polarization | inhibition, % at 3.39 µM | hit rate 0.99% among 340,000;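 active means inhibition above the mean over all tested compounds plus 3 SD, cut at about 30% in these data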;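 further: inhibitors block probe labeling of enzyme so polarization drops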
PAFAH1B3 inh = PAFAH1B3 (human) inhibition | Q15102 | recombinant PAFAH1B3, FP-rhodamine probe, fluorescence polarization | hit rate 0.28% among 340,000 | inhibition, % at 3.39 µM;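 active means inhibition above the screen-wide average of all tested compounds plus 3 SD, cut at about 25% in these data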
PP5 inh = PP5 (human) phosphatase inhibition; P53041; purified PP5c, OMFP substrate fluorescence; inhibition, % at 6.7 µM; hit rate 0.18% among 320,000;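 active means inhibition above the campaign's mean inhibition across all tested compounds plus 3 SD, cut at about 9.5% in these data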
Target sequence (P53041 whole entry, looked up): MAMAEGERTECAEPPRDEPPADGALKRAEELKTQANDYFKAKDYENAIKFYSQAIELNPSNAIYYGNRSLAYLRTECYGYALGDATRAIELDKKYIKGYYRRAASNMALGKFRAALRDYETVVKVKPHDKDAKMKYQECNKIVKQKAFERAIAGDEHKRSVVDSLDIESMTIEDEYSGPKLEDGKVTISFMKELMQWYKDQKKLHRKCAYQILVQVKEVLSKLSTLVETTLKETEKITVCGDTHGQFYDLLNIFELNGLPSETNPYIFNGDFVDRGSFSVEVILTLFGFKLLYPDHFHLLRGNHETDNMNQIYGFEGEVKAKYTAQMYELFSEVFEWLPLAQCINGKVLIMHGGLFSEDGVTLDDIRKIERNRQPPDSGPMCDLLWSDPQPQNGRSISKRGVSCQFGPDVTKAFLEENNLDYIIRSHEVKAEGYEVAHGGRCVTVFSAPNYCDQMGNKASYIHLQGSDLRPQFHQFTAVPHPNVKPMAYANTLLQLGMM
pPAFAH inh = pPAFAH (human) enzyme inhibition; hit rate 1.5% among 330,000; Q13093; inhibition, % at 3.39 µM; AID 463082; recombinant pPAFAH, FP-rhodamine probe fluorescence polarization;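 active means inhibition above the mean inhibition across the screen plus 3 SD, cut at about 25% in these data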;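 further: inhibitors block binding of the rhodamine activity-based probe so polarization drops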
PP1 counter = blocks human PP1-alpha phosphatase, a PP5 counter-screen | inhibition, % at 6.7 µM | purified PP1alpha, OMFP fluorescence | hit rate 0.9% among 320,000;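 active means inhibition above the mean inhibition of all tested compounds plus 3 SD, computed separately for each screening campaign, cut at about 15% in these data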
PAFAH1B2 inh = inhibitors of human PAFAH1B2 | P68402 | recombinant PAFAH1B2, FP-rhodamine activity probe, fluorescence polarization | inhibition, % at 3.39 µM | hit rate 1.2% among 340,000 | AID 492953;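 active means inhibition above the mean of all tested compounds plus 3 SD, cut at about 24% in these data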
PP5 inh confirm = PP5 (human) inhibition, confirmation; shares compounds with PP5 inh; Purified PP5, fluorogenic phosphatase substrate, fluorescence; inhibition, % at 6.7 µM; hit rate 22% among 460; in the data active means inhibition above about 9.5%
PP1 inh counter = counter-screen for PP5 inhibitors: human PP1 phosphatase inhibition. hit rate 4% among 460. shares compounds with PP5 inh. PP1 enzyme, fluorescent phosphatase substrate. inhibition, % at 6.7 µM; in the data active means inhibition above about 16%
PP1 confirm = human PP1 phosphatase inhibition, confirmation; shares compounds with PP1 counter; purified PP1alpha, OMFP substrate fluorescence; inhibition, % at 6.7 µM; hit rate 52% among 1,900;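 active means mean PP1 inhibition above a set limit taken from the earlier primary screen, cut at about 15% in these data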
PP5 counter = counter-screen for PP1 inhibitors: human PP5 phosphatase inhibition; shares compounds with PP1 counter; hit rate 4% among 1,900; inhibition, % at 6.7 µM; purified PP5c, OMFP fluorescence;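 active means mean PP5 inhibition over triplicate wells above about 9.5% taken from the earlier PP1 screen, limit read from the data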
pPAFAH confirm = pPAFAH (human) inhibition, confirmed | shares compounds with pPAFAH inh | hit rate 72% among 2,300 | recombinant pPAFAH, FP-Rh probe fluorescence polarization | inhibition, % at 3.39 µM | AID 463230;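 active means mean inhibition of the triplicate above the hit cutoff set for the earlier primary screen, cut at about 25% in these data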
PAFAH1B3 confirm = PAFAH1B3 (human) inhibition, confirmed; shares compounds with PAFAH1B3 inh; hit rate 30% among 390; recombinant PAFAH1B3, FP-Rh activity-based probe, fluorescence polarization; inhibition, % at 3.39 µM;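 active means average inhibition over triplicate runs above the hit cutoff set in the earlier primary screen, cut at about 25% in these data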
Numbers stand for hits; – = inactive; · = not tested or not shown.

SMILES	PAFAH2 FP inh	PAFAH1B3 inh	PP5 inh	pPAFAH inh	PP1 counter	PAFAH1B2 inh	PP5 inh confirm	PP1 inh counter	others
CCOC(=O)/C=C/C(=O)OCC(=O)Nc1ccc(Cl)cc1Cl	–	–	–	–	–	–	·	·
CCN(CC)c1ccc(-c2nn3c(-c4n[nH]c5c4CCC5)nnc3s2)cc1	–	–	–	35	22	–	·	·	PP1 confirm=31;PP5 counter=–;pPAFAH confirm=45
O=[N+]([O-])c1cc(C(F)(F)F)ccc1NCCCCNS(=O)(=O)c1ccc2ccccc2c1	–	–	–	–	–	–	·	·
N#CC1=C(N)Oc2cc(N)ccc2C1c1ccc(Cl)cc1 (stereo unspecified)	–	–	–	43	–	–	·	·	pPAFAH confirm=–
CC(C)Oc1cc(NC(=O)CS(=O)CC(=O)Nc2cccc(C(F)(F)F)c2)c(Cl)cc1Cl (stereo unspecified)	–	–	12.8	–	–	–	–	–
Cc1cccc(NC(=O)C(C)Sc2nc3nc(C)cc(C)n3n2)c1 (stereo unspecified)	–	–	·	–	·	–	·	·
CC1=C(C(=O)OCc2ccccc2)C(c2ccc(-c3ccccc3)cc2)NC(=O)N1CCCCCC(=O)O (stereo unspecified)	–	–	–	46	19	–	·	·	PP1 confirm=–;PP5 counter=–;pPAFAH confirm=41
COc1ccc(C2C3=C(CC(C)(C)CC3=O)Oc3ncn(Cc4ccccc4)c(=N)c32)cc1 (stereo unspecified)	–	–	11	–	–	–	–	–
FC(F)C(F)(F)C(F)(F)C(F)(F)c1cc(-c2ccccc2)n[nH]1	–	–	11	56	–	–	9.7	–	pPAFAH confirm=50
CCCCC1=CC2=CC(=O)C(C)(O)C(=O)C2=CO1 (stereo unspecified)	·	·	–	41	19	·	·	·	PP1 confirm=–;PP5 counter=–
COC(=O)C[C@H]1C=C[C@@H](C(C(=O)OC)C(=O)OC)CN1C(C)=O	–	–	·	·	·	–	·	·
CN(CC(=O)Nc1cccc(F)c1)CC(=O)NC(c1ccccc1)c1ccccc1	–	–	–	–	–	–	·	·
O=C(O)CN1C(=O)C(=O)N(Cc2ccc(C(F)(F)F)cc2)C1=O	–	–	–	–	–	–	·	·
COC(CNC(=O)CN1CCN(Cc2ccccc2F)C1=O)OC	–	–	–	–	–	–	·	·
O=C(O)CCCCN1C(=O)/C(=C\c2ccc(OCc3ccccc3)c(OCc3ccccc3)c2)SC1=S	–	–	–	–	–	–	·	·
CC1(C)CC(=O)C2=C(C1)c1c(ccc3ccccc13)NC2c1ccc(OCC(=O)O)cc1 (stereo unspecified)	–	–	9.8	–	–	–	–	–
CC(=O)c1ccc(NC(=O)C2C3C=CC(O3)C2C(=O)O)cc1 (stereo unspecified)	–	–	24	–	–	–	–	–
Cc1ccc(C(=O)NC2(O)C(=O)c3ccccc3C2=O)cc1C	–	37	15	–	–	–	41	–	PAFAH1B3 confirm=37
O=c1[nH]nc(SCc2ccccc2)c(=O)[nH]1	–	–	–	–	–	–	·	·
Cn1cc(Cl)c(C(=O)N/N=C/c2ccc3c4c(cccc24)CC3)n1	–	–	–	–	–	–	·	·
CCN(CC)c1ccc(NS(=O)(=O)c2ccc3c(c2)oc(=O)n3C)c(C)c1	–	–	–	40	–	–	·	·	pPAFAH confirm=44
COc1cccc(NC(=O)C2C3C=CC(O3)C2C(=O)O)c1 (stereo unspecified)	–	–	24	–	–	–	–	18
CCN(CC)S(=O)(=O)c1ccc(C(=O)NCc2n[nH]c(=S)n2-c2ccc(Cl)c(Cl)c2)cc1	–	–	–	–	–	–	·	·
Cc1cccc(NC(=O)c2ccc(NS(=O)(=O)c3c(C)noc3C)cc2)c1	–	–	–	–	–	–	·	·
O=C(/C=C/c1ccc(O)cc1)c1ccc(NC2=C(N3CCCCC3)C(=O)c3ccccc3C2=O)cc1	–	54	9.9	–	–	–	37	–	PAFAH1B3 confirm=–
SMILES	PAFAH2 FP inh	PAFAH1B3 inh	PP5 inh	pPAFAH inh	PP1 counter	PAFAH1B2 inh	PP5 inh confirm	PP1 inh counter	others
COc1ccccc1/C=C/C(=O)N1CCN(S(=O)(=O)c2cccs2)CC1	–	–	·	–	·	–	·	·
Cc1cc(CSc2nc(C)cc(=O)[nH]2)c2ncccc2c1	–	–	–	–	–	–	·	·
N#Cc1c(NC(=O)c2ccc(Br)o2)n(-c2ccccc2)c2nc3ccccc3nc12	–	65	11	–	–	–	33	16	PAFAH1B3 confirm=48
CN(C)CCNCCCNc1c2ccccc2nc2cccc([N+](=O)[O-])c12	–	–	·	·	·	–	·	·
Cc1cnc(C(=O)OCC(=O)Nc2ccc(Br)c(C)c2)cn1	–	–	–	–	–	–	·	·
O=C(c1cccc(C(F)(F)F)c1)N1CCC(O)(CS(=O)(=O)Cc2ccccc2Cl)CC1	–	–	11.1	–	–	–	–	–
O=C1C(Nc2ccccc2)=C(N2CCCCC2)C(=O)c2ccccc21	36.8	59.6	10.5	–	–	–	32.7	–
COc1cc(Cn2c(N)c(C#N)c3nc4ccccc4nc32)cc(OC)c1	–	–	–	–	18	–	·	·	PP1 confirm=–;PP5 counter=–
COc1cc(/C=N/NC(=O)CCn2c3ccccc3c3ccccc32)ccc1O	–	–	–	–	–	–	·	·
N#Cc1cc(Cl)c(N2CCOCC2)cc1C#N	–	–	–	–	–	–	·	·
CC(=O)N1CCN(c2ccc(NCc3ccc(-c4ccc(Br)cc4)o3)cc2)CC1	–	–	·	41	·	–	·	·	pPAFAH confirm=26
O=C(COC(=O)/C=C/c1ccc([N+](=O)[O-])cc1)NCc1ccco1	–	–	–	–	–	–	·	·
CC12CCC(O)CC1=CCC1C2CCC2(C)C3=NN=CC3CC12 (stereo unspecified)	–	–	·	·	·	–	·	·
COc1ccc2nc3cc(Cl)ccc3c(Nc3cc(CN4CCCC4)c(O)c(CN4CCCC4)c3)c2n1	·	·	–	–	32	·	·	·	PP1 confirm=–;PP5 counter=–
CCCCOc1ccc(C(=O)NCCOc2cccc(OC)c2)cc1	–	–	9.8	–	–	–	–	–
O=C(CCC(=O)N1CCOCC1)Nc1nnc(C2CCCCC2)s1	–	–	11.5	–	–	–	–	–
